Shiga inhibitor: inhibitors of Shiga toxin in Vero cells; Vero cells, Shiga toxin protein synthesis inhibition reporter; inhibition, % at 38.7 µM; 290,000 compounds, 9.2% hits; AID 2315; in the data active = inhibition mostly above about 28%, no sharp cut-off; inactive = mostly below about 43%; note: 0% is about no effect
CHX counter: affects cycloheximide protein synthesis inhibition readout, counter-screen. AID 2314. max response, %. cell reporter, cycloheximide protein synthesis inhibition counterscreen. 300,000 compounds, 12% hits; in the data active = max response mostly above about 13%, no sharp cut-off; inactive = mostly below about 14%; note: read at 38.3 µM for the half of the compounds with a filed dose; 0% is about no effect
Pf growth 96h: P. falciparum growth inhibition at 96 hours; P. falciparum luciferase reporter growth, 96 h; Potency, µM (doses to about 28.7 µM), inactives show top-dose activity change, negative = inhibition, usual class: inhibitors; 320,000 compounds, 6.9% hits; AID 504834; note: potency is the fitted concentration of half-maximal effect; % is set by controls: 0 for no effect and ±100 for the full control effect
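Delayed-death screen, second-generation endpoint: infected erythrocytes, 2% hematocrit, 0.05% parasitemia final; 96 hours at 37 C, 5% CO2; luciferase detection reagent; luminescence decrease equals reduced growth.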
LASV entry inh: Lassa virus entry inhibition; 300,000 compounds, 1.2% hits; Lassa virus pseudotype entry inhibition, cell reporter; Potency, µM (top dose mostly 37.9 µM), without a hit: at the highest dose activity change, negative = inhibition, usual class: inhibitors; calls by dose curve; tested in HEK293 cells; note: potency is the fitted concentration of half-maximal effect; % is set by controls: 0 for no effect and ±100 for the full control effect; nearly all actives have a fitted effect of over 50% in size
MARV entry inh: inhibitors of Marburg virus binding or cell entry | Marburg virus pseudotyped entry inhibition, cell reporter | Potency, µM (doses to about 37.8 µM), for the others: at the top dose activity change, negative = inhibition, hits mostly inhibitors | 300,000 compounds, 1.8% hits | AID 540276; calls by dose curve; tested in HEK293 cells; note: potency is the fitted concentration of half-maximal effect; % is set by controls: 0 for no effect and ±100 for the full control effect
Pf growth 48h: P. falciparum growth inhibition at 48 hours (one generation); P. falciparum luciferase growth in erythrocytes, 48 h; Potency, µM (titrated, usually from 28.7 µM), for inactives: at the top dose activity change, negative = inhibition, most hits filed as inhibitors; 310,000 compounds, 5.9% hits; note: potency is the fitted concentration of half-maximal effect; % is set by controls: 0 for no effect and ±100 for the full control effect
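Cell-based growth assay: transgenic P. falciparum expressing firefly luciferase, cultured in red cells within RPMI 1640 containing 0.5% w/v Albumax, 24 mM bicarbonate and gentamycin. A drop in luciferase activity indicates inhibition.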
* = called active by the depositor; ? = inconclusive; nt = not tested or not shown; + = active, no number; [ ] = remark or other dose. An excerpt weighted towards active compounds, which were near 19% of everything screened. Unless noted, calls come from the whole dose curve; as a rule, active = well fitted inhibition curve with a large enough effect; inconclusive = small, poorly fitted or top-dose-only effect, or another doubt; inactive = no such curve, though single readings can be large or run the other way.

SMILES | Shiga inhibitor | CHX counter | Pf growth 96h | LASV entry inh | MARV entry inh | Pf growth 48h
O=C(NCC(c1ccco1)N1CCc2ccccc21)c1c(F)cccc1F (configuration not stated) | nt | nt | 8% | -20% | -20%[46.1 µM] | 2%
CSCCNC(=O)c1ccc(C(C)(C)C)cc1 | 92* | 28* | 5% | ? | -19% | 84%
CC(NC(=O)CCn1c(=O)c2cccn2c2ccc(F)cc21)c1ccccc1 (configuration not stated) | nt | nt | nt | -1%[46.1 µM] | nt | nt
O=C(Nc1ccc2nc(-c3ccc4nc[nH]c4c3)[nH]c2c1)c1cccs1 | 1 | -1 | ? | 0% | 31% | 2.6µM*
c1ccc(Cn2nnc3c(NCC4CCCO4)nc(C4CC4)nc32)cc1 (configuration not stated) | -12 | -3 | ? | nt | nt | ?
CC1(C)CC(=O)C2=C(C1)OC(N)=C(C#N)C21C(=O)N(CN2CCOCC2)c2ccccc21 (configuration not stated) | -4 | 1 | -24% | -8% | ? | -4%
COc1ccccc1C(=O)NNC(=O)C(=O)Nc1cccc(Cl)c1C | 31 | 10 | 35% | 9% | -23%[46.1 µM] | 13%
Cc1cc2c(c(=O)n1Cc1ccc3c(c1)OCO3)C(c1cccnc1)C(C#N)=C(N)O2 (configuration not stated) | -7 | 1 | -12%[5.75 µM] | -5% | 4% | 12µM*
Cc1ccccc1Cn1cc(NC(=O)c2cc(C3CC3)on2)cn1 | 73* | 44* | -9% | nt | nt | ?
Cc1oc(-c2cc(F)ccc2F)nc1CN1CCN(c2cnccn2)CC1 | -4 | -2 | ? | 13%[46.1 µM] | 0%[46.1 µM] | 13µM*
CCCN1CCc2c(sc(NC(=O)c3ccc(S(=O)(=O)N(C)c4ccccc4)cc3)c2C(N)=O)C1 | 2 | -4 | 9.3µM* | nt | nt | 9.3µM*
CCc1ccc(NC(=O)c2ccccc2SC)cc1 | 47 | 31* | 42% | 28%[46.1 µM] | -2%[46.1 µM] | -26%
Cc1nc2cc(NC(=O)NCCCO)ccc2o1 | 1 | -2 | 326% | 5% | -2%[46.1 µM] | 7%
CCN(CC)CCN1C(=O)C(=O)/C(=C(/O)c2ccc(Cl)cc2)C1c1ccncc1 (configuration not stated) | -14 | -9 | -12% | 19% | 2% | 9%
CCOc1ccc(CCNS(=O)(=O)c2ccc3c(c2)N(C(C)=O)CCO3)cc1OCC | -7 | -8 | 20% | nt | nt | -8%
Cc1ccc(S(=O)(=O)CC(=O)Nc2nc(C(C)(C)C)cs2)cc1 | 6 | 4 | 0% | 3.7µM* | 2% | 18%
c1ccc(-c2nnsc2Sc2ccccn2)cc1 | 56* | 32* | 21% | 4% | ? | 34%
Cc1ccc(CNC(=O)c2ccccc2NC(=O)C2=CSCCO2)cc1 | 2 | -1 | ? | nt | nt | -25%
CCc1nc(SCc2ccccc2C)n[nH]1 | 44 | 21* | 6.6µM* | nt | nt | -18%
CCCSC1=C(C#N)C(c2cccnc2)C(C(=O)OCC)=C(c2ccccc2)N1 (configuration not stated) | -8 | -3 | ? | ? | ? | ?
CCN(CC)C(=O)COc1ccc(/C(C)=N/Nc2ncc(Cl)cc2Cl)cc1 | 66* | 28* | 22% | nt | nt | -15%
Cc1oc2c(CN3CCC(C)CC3)c(O)ccc2c(=O)c1-c1ccccc1 | 4 | 3 | 4.1µM* | nt | 2% | 2.9µM*
Nc1ccc2c(c1)oc1ccccc12 | 50* | 27* | 47% | ? | ? | 42%
O=C(Cc1c(O)c2ccccc2[nH]c1=O)NC1CCCCCC1 | 14 | 17 | 26% | 9% | 25% | -8%
CCOC(=O)c1c(NC(=O)COC(=O)C2CCC2)sc(C(=O)N(C)C)c1C | nt | nt | 2% | 5% | 9% | -10%
SMILES | Shiga inhibitor | CHX counter | Pf growth 96h | LASV entry inh | MARV entry inh | Pf growth 48h
CCN1CCC(NCCc2ccc(F)cc2)CC1 | -1 | -4 | 28% | nt | nt | ?
CCN(CC)S(=O)(=O)c1ccc(-c2nnco2)cc1 | -3 | 8 | 13µM* | -2% | 0% | -26%
CC(=O)Nc1nc(-c2ccc(Cl)cc2)ns1 | + | 64* | 122% | ? | ? | 195%
O=S(=O)(c1ccccc1)N1CCN(C2CCCCCCC2)CC1 | -5 | 16 | 24% | ? | ? | 18%
Cn1nc(C(=O)NC2CCCCC2)c2c1-c1ccccc1SC2 | -6 | 12 | ? | nt | nt | 7%
CNC[C@@H](C)NC[C@@H](Cc1ccccc1)NCCc1ccccc1 | -8 | -3 | 2.9µM* | nt | nt | ?
O=C(CC1Sc2ccccc2NC1=O)c1ccc(Br)cc1 (configuration not stated) | 58* | 38* | 49% | -3% | 41% | 45%
